Molecules are shown by their SMILES. Activity calls are given as the source filed them.

Assay [1] relates to Plasmodium falciparum Sir2 (PF13_0152, Sir2A). Kind of assay: Plasmodium falciparum Sir2A binding compounds – biochemical, small-molecule microarray, 635 nm fluorescence, primary screen (AID 1098).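 Also: score merges spot fluorescence intensity with its signal-to-noise ratio.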 The note with it: fluorescence 635 nm, higher = more signal.
Assay [2] is described as follows: probe aDKK1 binding to arrayed compounds – biochemical, biotinylated probe, 635/667 nm fluorescence, primary screen (AID 1099).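 Also: score merges 667nm spot fluorescence with signal to noise across triplicate slides.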 The note with it: small-molecule microarray, higher = more signal.
Assay [3] is described as follows: probe aCHRDL2 binding to arrayed compounds – biochemical, biotinylated probe, 635/667 nm fluorescence, primary screen (AID 1100). The note with it: small-molecule microarray, higher = more signal.
Assay [4] can be described thus: change in splice reporter luminescence, either direction, cell-based, HEK293, spliceosome inhibition project, primary screen (AID 1101).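 Also: HEK293 cells carrying a splicing-competent luciferase reporter gene; test concentration not given here.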 The note with it: HEK293 splicing luciferase reporter, 24 h, higher = more signal, called active from +8 up or from −8 down.
The target in assay [5] is Fibroblast growth factor 10 (Homo sapiens) (UniProt O15520). Kind of assay: compounds binding fibroblast growth factor 10 – biochemical, small-molecule microarray, 635 nm fluorescence, primary screen (AID 1102). The note with it: FGF10 binding, fluorescence 635 nm, higher = more signal.
Chain of Fibroblast growth factor 10 (Homo sapiens) (O15520 whole entry, looked up): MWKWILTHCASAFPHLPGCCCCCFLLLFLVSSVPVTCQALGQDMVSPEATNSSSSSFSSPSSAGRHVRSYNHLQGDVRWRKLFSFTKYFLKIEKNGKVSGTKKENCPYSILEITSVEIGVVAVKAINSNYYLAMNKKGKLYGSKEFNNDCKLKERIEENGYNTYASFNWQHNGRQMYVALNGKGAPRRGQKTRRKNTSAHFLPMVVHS
The subject of assay [6] is glycogen synthase kinase-3 (GSK3A per assay name; protocol says GSK3B). Kind of assay: compounds binding glycogen synthase kinase-3 – biochemical, small-molecule microarray, 635 nm fluorescence, GSK3A, primary screen (AID 1103). Also: the record names both GSK3A and GSK3B. The note with it: fluorescence 635 nm, higher = more signal.
Assay [7] concerns the target Epidermal growth factor receptor (Homo sapiens) (UniProt P00533). Kind of assay: compounds binding epidermal growth factor receptor – biochemical, small-molecule microarray, 635 nm fluorescence, primary screen (AID 1104).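 Also: score merges 667 nm emission intensity with spot signal to noise over triplicate slides.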 The note with it: EGFR binding, higher = more signal.
The target of assay [8] is Follistatin-related protein 3 (Homo sapiens) (UniProt O95633). Kind of assay: compounds binding follistatin-related protein 3 – biochemical, small-molecule microarray, 635 nm fluorescence, primary screen (AID 1105).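 Also: score merges emission near 667 nm and signal to noise per printed spot across three slides.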 The note with it: FSTL3 binding, higher = more signal.
Chain of Follistatin-related protein 3 (Homo sapiens) (O95633 whole entry, looked up): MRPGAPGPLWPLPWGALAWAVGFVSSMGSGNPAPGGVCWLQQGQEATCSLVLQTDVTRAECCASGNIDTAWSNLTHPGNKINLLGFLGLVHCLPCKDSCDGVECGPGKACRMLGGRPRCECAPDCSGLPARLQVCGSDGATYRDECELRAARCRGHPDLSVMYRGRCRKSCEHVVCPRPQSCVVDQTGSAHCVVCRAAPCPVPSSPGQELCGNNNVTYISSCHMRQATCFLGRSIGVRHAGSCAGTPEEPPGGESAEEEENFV
Assay [9] concerns the target Dickkopf-related protein 1 (Homo sapiens) (UniProt O94907). Kind of assay: small molecules binding DKK1 protein – biochemical, small-molecule microarray, 635 nm fluorescence scan, primary screen (AID 1106).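 Also: score merges emission near 667 nm with signal to noise over three replicate slides.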 The note with it: higher = more signal.
Assay [10] relates to Inhibin beta A chain (activin A). As to the kind of experiment: small molecules binding activin A – biochemical, small-molecule microarray, 635 nm fluorescence scan, primary screen (AID 1107).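 Also: mouse activin A protein probed at 4.33 µg/mL on printed slides; score merges bound-protein fluorescence near 667 nm with spot signal-to-noise.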 The note with it: INHBA, higher = more signal.
The test system of assay [11] is Human papillomavirus type 1a protein E7 (residues 44-93). Kind of assay: small molecules binding HPV E7 44-93 – biochemical, small-molecule microarray, residues 44-93, 635 nm fluorescence, primary screen (AID 1108).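 Also: E7 fragment applied at 1 µg/mL in TBST for 1 h at 4 C; score combines spot fluorescence with its signal to noise ratio.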 The note with it: fluorescence 635 nm, higher = more signal.
Assay [12] can be described thus: hepatitis C replication reporter changes, two-sided – Huh7 cells, luciferase reporter, HCV replication inhibitor project, primary screen (AID 1109).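 Also: huh7 hepatoma cells harbouring a luciferase neomycin HCV replicon reporter; luciferase luminescence as measure of HCV replicon replication; test concentration not given here.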 The note with it: Huh7 HCV replicon luciferase reporter, 48 h; higher = more signal.
Assay [13] has as its target Left-right determination factor 2 (Homo sapiens) (UniProt O00292). Kind of assay: small molecules binding LEFTY2 protein – biochemical, small-molecule microarray, 635 nm fluorescence scan, primary screen (AID 1110). The note with it: higher = more signal.
Assay [14] has as its target Calmodulin-1 (Homo sapiens) (UniProt P0DP23). As to the kind of experiment: small molecules binding calmodulin-1 with EGTA – biochemical, small-molecule microarray, Cy5-labelled CALM1, profiling panel (AID 1111).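 Also: labelled calmodulin applied in Tris saline Tween buffer holding calcium plus EGTA and DTT.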 The note with it: Cy5-CALM1 binding fluorescence, higher = more signal.
For assay [15] the target is unchanged. Kind of assay: small molecules binding Ca-loaded calmodulin-1 – biochemical, small-molecule microarray, Cy5-labelled CALM1, plus calcium, artefact control for SMM control-protein annotation, profiling panel (AID 1112).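 Also: score merges spot fluorescence with signal to noise from triplicate slides.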 The note with it: Cy5-CALM1 binding fluorescence, higher = more signal.
Assay [16] can be described thus: probe aWnt5a binding to arrayed compounds – biochemical, biotinylated probe, 635/667 nm fluorescence, primary screen (AID 1113).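 Also: score merges 667 nm fluorescence intensity with signal-to-noise per printed feature.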 The note with it: small-molecule microarray, higher = more signal.
Assay [17] in a line: probe aShh binding to arrayed compounds – biochemical, biotinylated probe, 635/667 nm fluorescence, primary screen (AID 1114).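 Also: probe is biotin-labelled aShh protein from a stem cell growth factor screen; measures binding of labelled protein to compounds printed on the slide; score merges feature fluorescence at 667 nm with signal-to-noise.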 The note with it: small-molecule microarray, higher = more signal.
Assay [18] is described as follows: probe aNog binding to arrayed compounds – biochemical, biotinylated probe, 635/667 nm fluorescence, primary screen (AID 1115).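 Also: probe is biotinylated aNog protein used at 0.15 µg/mL for 1 h at 4 C; z-score combines 667 nm fluorescence of each spot with its signal to noise.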 The note with it: small-molecule microarray, higher = more signal.
Assay [19] addresses Torsin-1A-interacting protein 1 (Homo sapiens) (UniProt Q5JTV8). As to the kind of experiment: compound microarray binding of lysate hLAP1 – cell lysate, small-molecule microarray, COS7 lysate, 635/667 nm fluorescence, primary screen (AID 1116). The note with it: 635 nm fluorescence, higher = more signal.
In assay [20] the target is Alpha-bungarotoxin (Bungarus multicinctus) (UniProt P60615). Kind of assay: compounds binding labelled alpha-BTX control protein – biochemical, small-molecule microarray, Alexa647 label, 635/667 nm fluorescence, artefact control for SMM control protein annotation, profiling panel (AID 1117). The note with it: alpha-BTX-A647 binding fluorescence, higher = more signal.
Chain of Alpha-bungarotoxin (Bungarus multicinctus) (P60615 whole entry, looked up): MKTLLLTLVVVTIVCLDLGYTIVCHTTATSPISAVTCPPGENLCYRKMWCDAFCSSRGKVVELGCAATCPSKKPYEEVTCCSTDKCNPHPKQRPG

Chain of Epidermal growth factor receptor (Homo sapiens) (P00533 whole entry, looked up): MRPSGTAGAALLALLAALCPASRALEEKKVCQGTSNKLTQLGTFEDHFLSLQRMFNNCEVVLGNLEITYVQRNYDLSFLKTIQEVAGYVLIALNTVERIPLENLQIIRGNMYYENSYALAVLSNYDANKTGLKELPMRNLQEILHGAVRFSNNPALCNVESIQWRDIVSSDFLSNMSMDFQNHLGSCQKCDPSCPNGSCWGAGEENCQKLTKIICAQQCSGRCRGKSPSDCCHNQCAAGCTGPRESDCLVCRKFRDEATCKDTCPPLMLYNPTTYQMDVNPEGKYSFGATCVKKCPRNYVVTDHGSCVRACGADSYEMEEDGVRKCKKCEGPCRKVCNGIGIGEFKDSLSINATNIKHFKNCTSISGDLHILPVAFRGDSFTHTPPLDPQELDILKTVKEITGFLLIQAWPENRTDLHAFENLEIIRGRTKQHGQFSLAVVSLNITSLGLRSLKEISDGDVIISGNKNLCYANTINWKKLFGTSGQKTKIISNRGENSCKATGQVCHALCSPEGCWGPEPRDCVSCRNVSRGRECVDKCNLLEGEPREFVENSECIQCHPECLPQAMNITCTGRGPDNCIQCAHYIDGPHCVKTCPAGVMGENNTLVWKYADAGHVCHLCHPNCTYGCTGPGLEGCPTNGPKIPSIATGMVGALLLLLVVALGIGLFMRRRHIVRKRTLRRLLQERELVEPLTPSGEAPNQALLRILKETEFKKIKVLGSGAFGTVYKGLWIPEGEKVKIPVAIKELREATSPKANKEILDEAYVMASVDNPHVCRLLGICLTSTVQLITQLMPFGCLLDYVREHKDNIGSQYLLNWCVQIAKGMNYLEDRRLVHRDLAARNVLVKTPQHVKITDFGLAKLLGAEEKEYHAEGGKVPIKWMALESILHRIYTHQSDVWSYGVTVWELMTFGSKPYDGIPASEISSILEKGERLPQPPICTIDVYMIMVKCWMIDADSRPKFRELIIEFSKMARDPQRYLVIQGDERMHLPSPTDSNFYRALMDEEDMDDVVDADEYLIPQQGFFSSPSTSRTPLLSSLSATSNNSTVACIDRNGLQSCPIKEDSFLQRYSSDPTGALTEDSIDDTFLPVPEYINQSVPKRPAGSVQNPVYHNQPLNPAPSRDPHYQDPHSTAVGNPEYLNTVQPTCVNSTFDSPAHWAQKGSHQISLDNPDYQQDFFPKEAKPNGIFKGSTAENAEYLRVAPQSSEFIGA
Chain of Dickkopf-related protein 1 (Homo sapiens) (O94907 whole entry, looked up): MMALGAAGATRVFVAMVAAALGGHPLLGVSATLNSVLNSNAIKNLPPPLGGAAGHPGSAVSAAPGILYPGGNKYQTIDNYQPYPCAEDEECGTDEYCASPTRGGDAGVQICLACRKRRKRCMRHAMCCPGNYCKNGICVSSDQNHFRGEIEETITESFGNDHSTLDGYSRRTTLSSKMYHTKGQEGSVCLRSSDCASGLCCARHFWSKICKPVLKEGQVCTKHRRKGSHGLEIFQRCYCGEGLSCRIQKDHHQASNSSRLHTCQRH
Chain of Left-right determination factor 2 (Homo sapiens) (O00292 whole entry, looked up): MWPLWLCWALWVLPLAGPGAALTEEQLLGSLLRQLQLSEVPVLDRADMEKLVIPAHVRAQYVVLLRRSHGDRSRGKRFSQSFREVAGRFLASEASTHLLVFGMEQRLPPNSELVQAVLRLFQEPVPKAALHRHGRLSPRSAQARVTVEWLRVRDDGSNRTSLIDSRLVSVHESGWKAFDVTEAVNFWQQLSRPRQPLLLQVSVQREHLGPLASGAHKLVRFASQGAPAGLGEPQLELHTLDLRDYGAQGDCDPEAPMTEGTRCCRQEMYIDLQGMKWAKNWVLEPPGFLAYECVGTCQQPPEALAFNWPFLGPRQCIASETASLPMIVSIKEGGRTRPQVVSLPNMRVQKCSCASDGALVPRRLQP
Chain of Torsin-1A-interacting protein 1 (Homo sapiens) (Q5JTV8 whole entry, looked up): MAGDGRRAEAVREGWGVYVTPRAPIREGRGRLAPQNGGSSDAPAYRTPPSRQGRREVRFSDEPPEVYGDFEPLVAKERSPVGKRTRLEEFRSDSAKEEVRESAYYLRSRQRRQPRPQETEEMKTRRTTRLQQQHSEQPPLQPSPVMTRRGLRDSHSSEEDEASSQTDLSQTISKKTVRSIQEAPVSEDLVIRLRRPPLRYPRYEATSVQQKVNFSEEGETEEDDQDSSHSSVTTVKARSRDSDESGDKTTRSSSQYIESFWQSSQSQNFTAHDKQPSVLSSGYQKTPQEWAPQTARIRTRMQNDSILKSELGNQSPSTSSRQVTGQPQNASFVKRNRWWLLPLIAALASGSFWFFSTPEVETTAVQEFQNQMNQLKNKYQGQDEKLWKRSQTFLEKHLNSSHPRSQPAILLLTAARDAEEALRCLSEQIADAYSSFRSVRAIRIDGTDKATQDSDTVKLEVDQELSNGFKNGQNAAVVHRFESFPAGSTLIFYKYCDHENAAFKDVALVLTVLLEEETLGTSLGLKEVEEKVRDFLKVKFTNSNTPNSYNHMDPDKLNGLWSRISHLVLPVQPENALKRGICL

Consider `CN1C2C=C(c3ccc(CO)cc3)C(C3C(=O)N(C(N)=O)C(=O)C32)C1c1cccs1` (stereo not given), for which the composite z-score in assay [1] is 1.41; in [2] it was -0.0009; in assay [3], 0.549; in [5], 0.25; in assay [6], -0.148; in [7], 0.136. For the same compound, the composite z-score in assay [8] is -0.623; in assay [9], -0.72; in assay [10], 1.02; in assay [11] it was -0.232; in [13] it was 0.217; in [14], 0.45. In addition, the composite z-score is 0.47 in assay [15]; -0.156 in [16]; -0.0769 in assay [17]; 0.408 in [18]; 1.24 in assay [19]; -1.09 in [20]. Further, the z-score in assay [4] is -0.795 (inactive); in assay [12], 0.374.
On to `COc1cc(CO)cc(I)c1O[C@H]1C=C(C(=O)NCCO)C[C@@H](N(CC2CCCCC2)C(=O)c2cc3ccccc3oc2=O)[C@@H]1O`, for which the composite z-score in [1] is -0.375; in assay [2], -0.34; in assay [3], -0.293; in [5], 0.975; in assay [6], 0.0996; in [7], 0.6. The composite z-score in assay [8] was 0.797; in assay [9], 0.174; in assay [10], 0.14; in assay [11] it was -0.376; in assay [13], 0.252; in assay [14], 0.0059. The composite z-score in assay [15] was -0.857; in [16], -0.185; in assay [17] it was -0.0904; in assay [18], -0.446; in assay [19], 0.646; in [20] it was -0.431. Further, the z-score in assay [4] is -0.00607 (inactive); in [12] it was 0.806.
For the compound `Cc1ccc(S[C@]2(C(=O)NCCCN(C)C)CC(=O)N(Cc3ccccc3)[C@@H]2c2ccc(CO)cc2I)cc1`, the composite z-score in assay [1] is 0.16; in assay [2], 1.09; in assay [3] it was 1.3; in assay [5] it was -0.347; in assay [6], -0.753; in [7], -1.12. For the same compound, the composite z-score in assay [8] is -0.575; in assay [9], -1.37; in assay [10], 1.35; in [11], 0.544; in assay [13], -0.941; in assay [14], 0.453. Further, the composite z-score in assay [15] was 0.728; in assay [16], -0.091; in [17] it was 0.0756; in assay [18], 1.09; in assay [19] it was 0.0632; in assay [20], 0.913. The z-score is -1.81 (inactive) in [4] and -2.94 in [12].
`CCN1C(C)=C(C(=O)OC)[C@@H](c2ccccc2)N2C(=O)[C@@]3(C(=O)OC)O[C@@]12[C@@H]1C(=O)N(c2ccccc2)C(=O)[C@@H]13`: the composite z-score was 0.286 in assay [1]; 0.0355 in assay [2]; -0.253 in [3]; 1 in [5]; 0.85 in assay [6]; 0.472 in [7]. Besides, the composite z-score in [8] was 1.24; in assay [9] it was 0.4; in [10] it was -0.545; in assay [11] it was 0.121; in assay [13], 0.341; in assay [14] it was -0.173. The composite z-score is -0.525 in [15]; -0.0758 in assay [16]; 0.0893 in assay [17]; 0.221 in [18]; 0.905 in assay [19]; 0.38 in assay [20]. In addition, the z-score was -1.66 (inactive) in [4] and -0.181 in [12].
With `COCCOC(=O)N1C(=O)[C@@]2(c3cc(C#CC4=CCCCC4)ccc31)[C@H](c1ccc(O)cc1)N1[C@H](c3ccccc3)[C@H](c3ccccc3)OC(=O)[C@H]1[C@@H]2C(=O)N1CCCCCCC1`, the composite z-score in assay [1] was 0.84; in [2], 0.854; in assay [3], 0.842; in assay [5] it was 0.603; in assay [6], 1.3; in assay [7], 0.405. For the same compound, the composite z-score in [8] is 1.24; in [9] it was 0.948; in assay [10] it was 1.6; in assay [11] it was 1.29; in assay [13], 0.8; in assay [14], 1.11. Moreover, the composite z-score was 0.716 in assay [15]; -0.0732 in assay [16]; 0.332 in [17]; 0.512 in assay [18]; 0.691 in assay [19]; 1.69 in assay [20]. The z-score in [4] is -0.476 (inactive); in assay [12] it was -0.387.

These data come from PubChem BioAssay.
